Assay results published in the supplement of paper PMC10849652.
The full data set covers some 7,900 targets. This sample favours those with a hit. About 0.6% of all pairs of compound and target were hits. Values without a mark were called inactive.

Tests used:
Assay in all cases: log2 fold change, soluble protein after heating vs DMSO (PISA); higher = thermal stabilisation; K562 cells, 10 uM, 30 min; active = over 0.2 and 3.5 SD of the protein, either way, in both replicates (recomputed)
[1] = compound: NC(=O)Nc1cc(-c2cccc(F)c2)sc1C(=O)N[C@H]1CCCNC1
Method in brief: (§1)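 K562 cells at 2×10^6 cells/mL were treated for 30 min with 10 μM compound, and aliquots were heated for 3 min over 48°C-58°C before pooling. Extraction used PBS with 0.5% NP-40 at 4°C, and soluble protein was the supernatant after 21,000xg for 90 min, measured by TMTpro 16plex LC-MS/MS with channel sums equalised. Thermal stability values, relative to control samples and from duplicates, are log2 fold changes.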

[2] = compound: NC(=O)c1cnc(N[C@@H]2CCCC[C@@H]2N)nc1Nc1cccc(-n2nccn2)c1
Method in brief: as §1

[3] = compound: NC1(c2ccc(-c3nc4ccn5c(=O)[nH]nc5c4cc3-c3ccccc3)cc2)CCC1
Method in brief: as §1

[4] = compound: NCC(=O)Nc1ccc(-n2nc(C(F)(F)F)cc2-c2ccc3c(ccc4ccccc43)c2)cc1
Method in brief: as §1

[5] = compound: Nc1ccccc1NC(=O)c1ccc(CNC(=O)OCc2cccnc2)cc1 [entinostat]
Method in brief: as §1

[6] = compound: O=C(CCCCCCC(=O)Nc1ccccc1)NO [vorinostat]
Method in brief: as §1

[7] = compound: O=C(CCCCCCNC(=O)c1cnc(N(c2ccccc2)c2ccccc2Cl)nc1)NO [citarinostat]
Method in brief: as §1

[8] = compound: O=C(O)c1ccc2c(c1)nc(Nc1cccc(Cl)c1)c1ccncc12 [silmitasertib]
Method in brief: as §1

[9] = compound: O=C1NC(=O)C(c2cnc3ccccn23)=C1c1cn2c3c(cc(F)cc13)CN(C(=O)N1CCCCC1)CC2
Method in brief: as §1

[10] = compound: c1cc(OCCN2CCCCC2)cc(-c2n[nH]c3ccc(-c4nnc[nH]4)cc23)c1
Method in brief: as §1

[11] = compound: c1cn2cc(-c3ccc4cn[nH]c4c3)nc(Nc3ccc(N4CCOCC4)cc3)c2n1 [entospletinib]
Method in brief: as §1

Sequence of UniProt Q9H2M9 (Q9H2M9 whole entry, looked up): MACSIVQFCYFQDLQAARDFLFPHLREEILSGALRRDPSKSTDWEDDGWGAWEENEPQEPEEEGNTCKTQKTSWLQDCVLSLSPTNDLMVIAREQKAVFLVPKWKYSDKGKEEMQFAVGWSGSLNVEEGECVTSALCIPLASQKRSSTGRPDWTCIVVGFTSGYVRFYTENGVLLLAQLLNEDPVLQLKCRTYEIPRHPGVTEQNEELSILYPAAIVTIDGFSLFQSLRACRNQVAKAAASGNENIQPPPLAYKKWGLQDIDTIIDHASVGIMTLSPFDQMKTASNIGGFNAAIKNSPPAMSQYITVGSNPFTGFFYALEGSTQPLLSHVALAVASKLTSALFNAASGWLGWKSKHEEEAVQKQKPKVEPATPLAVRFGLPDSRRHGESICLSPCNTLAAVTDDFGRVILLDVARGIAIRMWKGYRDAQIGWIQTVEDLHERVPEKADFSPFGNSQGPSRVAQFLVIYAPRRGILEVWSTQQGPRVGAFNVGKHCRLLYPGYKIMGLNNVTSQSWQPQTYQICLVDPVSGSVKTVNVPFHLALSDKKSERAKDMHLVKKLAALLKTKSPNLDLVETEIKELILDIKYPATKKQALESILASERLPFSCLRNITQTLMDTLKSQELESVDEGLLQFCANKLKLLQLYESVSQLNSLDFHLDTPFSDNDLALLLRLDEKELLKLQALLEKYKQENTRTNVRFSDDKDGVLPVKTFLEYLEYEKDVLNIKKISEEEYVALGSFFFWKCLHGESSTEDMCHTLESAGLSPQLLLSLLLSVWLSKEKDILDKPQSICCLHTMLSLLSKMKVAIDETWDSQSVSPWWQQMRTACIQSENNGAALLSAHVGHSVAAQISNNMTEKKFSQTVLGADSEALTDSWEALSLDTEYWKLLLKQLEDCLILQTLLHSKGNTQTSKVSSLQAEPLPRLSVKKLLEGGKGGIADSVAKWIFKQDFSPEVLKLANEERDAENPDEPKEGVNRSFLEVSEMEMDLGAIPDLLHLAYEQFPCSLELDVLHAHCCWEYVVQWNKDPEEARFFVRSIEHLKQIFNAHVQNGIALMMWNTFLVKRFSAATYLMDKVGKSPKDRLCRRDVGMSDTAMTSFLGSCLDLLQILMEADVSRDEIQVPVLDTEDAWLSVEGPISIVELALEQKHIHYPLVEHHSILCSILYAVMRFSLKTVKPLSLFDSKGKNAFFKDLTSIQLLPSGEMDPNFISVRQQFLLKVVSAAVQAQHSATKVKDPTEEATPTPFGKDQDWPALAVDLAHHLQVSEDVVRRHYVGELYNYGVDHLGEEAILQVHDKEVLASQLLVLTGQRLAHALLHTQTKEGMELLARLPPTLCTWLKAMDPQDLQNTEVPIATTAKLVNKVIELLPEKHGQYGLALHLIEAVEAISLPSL
Sequence of UniProt Q5TA31 (Q5TA31 whole entry, looked up): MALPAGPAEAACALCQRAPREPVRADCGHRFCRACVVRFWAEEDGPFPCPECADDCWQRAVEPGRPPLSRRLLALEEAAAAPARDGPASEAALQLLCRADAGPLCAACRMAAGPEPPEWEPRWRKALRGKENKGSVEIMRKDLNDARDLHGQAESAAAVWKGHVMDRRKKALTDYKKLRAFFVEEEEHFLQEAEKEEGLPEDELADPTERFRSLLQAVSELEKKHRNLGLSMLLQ
Sequence of UniProt Q9NW64 (Q9NW64 whole entry, looked up): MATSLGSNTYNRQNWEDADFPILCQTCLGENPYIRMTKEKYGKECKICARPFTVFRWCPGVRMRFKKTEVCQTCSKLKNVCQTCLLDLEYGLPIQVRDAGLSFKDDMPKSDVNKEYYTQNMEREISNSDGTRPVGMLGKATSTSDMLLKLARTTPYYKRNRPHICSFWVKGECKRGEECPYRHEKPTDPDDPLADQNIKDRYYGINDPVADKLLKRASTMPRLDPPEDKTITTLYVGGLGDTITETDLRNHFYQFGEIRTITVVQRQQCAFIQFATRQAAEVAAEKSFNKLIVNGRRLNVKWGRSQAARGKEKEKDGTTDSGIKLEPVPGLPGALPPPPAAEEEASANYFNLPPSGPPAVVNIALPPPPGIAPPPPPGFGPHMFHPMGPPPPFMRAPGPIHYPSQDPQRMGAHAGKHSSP
Sequence of UniProt Q15349 (Q15349 whole entry, looked up): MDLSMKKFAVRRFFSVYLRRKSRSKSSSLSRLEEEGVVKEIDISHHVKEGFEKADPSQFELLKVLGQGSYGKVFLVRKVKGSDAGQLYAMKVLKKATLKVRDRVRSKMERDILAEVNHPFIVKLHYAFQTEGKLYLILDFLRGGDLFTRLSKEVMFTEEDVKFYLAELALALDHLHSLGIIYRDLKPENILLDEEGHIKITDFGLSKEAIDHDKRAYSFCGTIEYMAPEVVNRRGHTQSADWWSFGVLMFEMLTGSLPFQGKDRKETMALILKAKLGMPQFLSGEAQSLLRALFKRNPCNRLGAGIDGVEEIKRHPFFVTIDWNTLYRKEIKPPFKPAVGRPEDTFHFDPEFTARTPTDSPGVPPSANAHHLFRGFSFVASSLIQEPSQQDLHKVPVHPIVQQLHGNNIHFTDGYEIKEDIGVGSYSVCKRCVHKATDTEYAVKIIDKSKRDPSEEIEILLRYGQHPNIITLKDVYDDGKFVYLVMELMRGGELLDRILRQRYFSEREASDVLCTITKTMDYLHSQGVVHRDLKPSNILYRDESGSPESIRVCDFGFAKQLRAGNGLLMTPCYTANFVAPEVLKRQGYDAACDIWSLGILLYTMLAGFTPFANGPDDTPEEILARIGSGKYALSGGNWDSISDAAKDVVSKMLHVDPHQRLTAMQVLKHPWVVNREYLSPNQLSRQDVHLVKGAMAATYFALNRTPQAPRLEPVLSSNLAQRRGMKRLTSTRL
Sequence of UniProt Q96DM3 (Q96DM3 whole entry, looked up): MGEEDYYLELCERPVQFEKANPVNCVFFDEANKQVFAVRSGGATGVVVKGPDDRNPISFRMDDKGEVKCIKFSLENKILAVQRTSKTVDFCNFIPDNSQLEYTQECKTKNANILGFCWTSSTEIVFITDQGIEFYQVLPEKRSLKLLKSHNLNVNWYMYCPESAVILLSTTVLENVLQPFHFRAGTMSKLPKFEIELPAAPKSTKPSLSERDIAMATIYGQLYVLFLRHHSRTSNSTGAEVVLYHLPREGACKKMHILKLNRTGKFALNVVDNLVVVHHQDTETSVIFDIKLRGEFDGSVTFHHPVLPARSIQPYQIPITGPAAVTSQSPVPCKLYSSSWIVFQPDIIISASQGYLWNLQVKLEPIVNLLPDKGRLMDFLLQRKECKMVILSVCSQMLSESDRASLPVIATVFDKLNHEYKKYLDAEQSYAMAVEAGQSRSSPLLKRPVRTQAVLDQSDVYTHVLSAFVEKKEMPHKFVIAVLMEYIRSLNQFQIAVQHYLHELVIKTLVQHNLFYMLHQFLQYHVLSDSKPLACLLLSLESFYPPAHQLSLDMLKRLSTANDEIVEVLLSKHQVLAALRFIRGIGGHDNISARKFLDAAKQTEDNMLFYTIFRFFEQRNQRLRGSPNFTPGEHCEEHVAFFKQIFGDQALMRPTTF
Sequence of UniProt Q9Y3L5 (Q9Y3L5 whole entry, looked up): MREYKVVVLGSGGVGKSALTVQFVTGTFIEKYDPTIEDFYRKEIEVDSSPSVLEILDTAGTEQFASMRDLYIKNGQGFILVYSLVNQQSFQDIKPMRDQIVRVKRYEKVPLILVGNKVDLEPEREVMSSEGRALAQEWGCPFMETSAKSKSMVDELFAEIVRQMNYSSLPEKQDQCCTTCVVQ
Sequence of UniProt Q9NPQ8 (Q9NPQ8 whole entry, looked up): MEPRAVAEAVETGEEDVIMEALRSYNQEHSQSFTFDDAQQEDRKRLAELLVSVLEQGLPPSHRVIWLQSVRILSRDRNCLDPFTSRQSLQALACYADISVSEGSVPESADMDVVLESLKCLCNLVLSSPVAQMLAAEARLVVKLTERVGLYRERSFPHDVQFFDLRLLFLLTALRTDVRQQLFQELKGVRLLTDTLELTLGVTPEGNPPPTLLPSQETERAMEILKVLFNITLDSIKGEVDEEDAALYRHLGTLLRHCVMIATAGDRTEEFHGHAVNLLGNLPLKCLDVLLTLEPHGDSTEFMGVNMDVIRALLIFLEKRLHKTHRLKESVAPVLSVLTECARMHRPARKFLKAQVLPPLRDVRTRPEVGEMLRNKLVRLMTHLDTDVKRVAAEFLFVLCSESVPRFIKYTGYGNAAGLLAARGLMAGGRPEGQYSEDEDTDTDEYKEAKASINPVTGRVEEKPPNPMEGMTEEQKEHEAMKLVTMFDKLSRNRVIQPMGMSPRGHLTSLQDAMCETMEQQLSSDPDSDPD
Sequence of UniProt O00767 (O00767 whole entry, looked up): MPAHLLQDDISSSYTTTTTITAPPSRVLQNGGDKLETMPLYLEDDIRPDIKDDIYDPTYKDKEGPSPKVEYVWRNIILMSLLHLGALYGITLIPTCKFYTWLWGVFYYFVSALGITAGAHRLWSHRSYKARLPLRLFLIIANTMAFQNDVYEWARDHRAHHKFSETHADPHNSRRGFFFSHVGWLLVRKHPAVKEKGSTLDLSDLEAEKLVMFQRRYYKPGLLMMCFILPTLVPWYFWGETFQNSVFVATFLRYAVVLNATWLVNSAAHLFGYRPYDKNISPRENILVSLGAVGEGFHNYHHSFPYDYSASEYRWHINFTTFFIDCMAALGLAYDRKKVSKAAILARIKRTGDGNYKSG
Sequence of UniProt Q9UKL0 (Q9UKL0 whole entry, looked up): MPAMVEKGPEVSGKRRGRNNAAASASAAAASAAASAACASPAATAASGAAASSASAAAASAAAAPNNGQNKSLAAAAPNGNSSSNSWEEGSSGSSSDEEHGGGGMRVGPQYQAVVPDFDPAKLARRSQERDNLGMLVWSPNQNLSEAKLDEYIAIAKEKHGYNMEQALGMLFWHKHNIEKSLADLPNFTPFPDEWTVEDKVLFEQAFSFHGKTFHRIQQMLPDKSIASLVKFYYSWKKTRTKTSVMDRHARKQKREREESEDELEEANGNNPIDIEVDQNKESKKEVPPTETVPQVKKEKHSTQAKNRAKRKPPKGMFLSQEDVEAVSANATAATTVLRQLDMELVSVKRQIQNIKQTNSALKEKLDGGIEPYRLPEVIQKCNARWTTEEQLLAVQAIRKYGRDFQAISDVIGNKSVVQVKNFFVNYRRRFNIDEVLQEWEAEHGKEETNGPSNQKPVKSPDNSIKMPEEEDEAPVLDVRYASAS

| Target | log2 fold change [1] | log2 fold change [2] | log2 fold change [3] | log2 fold change [4] | log2 fold change [5] | log2 fold change [6] | log2 fold change [7] | log2 fold change [8] | log2 fold change [9] | log2 fold change [10] | log2 fold change [11] |
| --- | --- | --- | --- | --- | --- | --- | --- | --- | --- | --- | --- |
| SH3GL1 (UniProt Q99961) | -0.049 | -0.088 | -0.106 | -0.032 | 0.143 | 0.082 | 0.068 | 0.028 | 0.006 | -0.041 | -0.008 |
| RHOA (UniProt P61586) | -0.01 | 0.036 | 0.204 | 0.123 | -0.019 | -0.16 | -0.047 | -0.136 | -0.057 | 0.104 | 0.054 |
| SGPL1 (UniProt O95470) | -0.01 | 0.004 | -0.005 | 0.144 | 0 | -0.014 | 0.009 | -0.034 | 0.064 | -0.134 | -0.017 |
| RPS6KA1 isoform 2 (UniProt Q15418) | -0.131 | -0.242 | -0.205 | -0.096 | 0.06 | 0.109 | 0.058 | -0.08 | -0.099 | -0.32 | 0.026 |
| RAP1GDS1 isoform 5 (UniProt P52306) | -0.059 | -0.069 | -0.181 | -0.117 | 0.027 | 0.119 | 0.2 | 0.087 | -0.049 | -0.002 | -0.025 |
| SCD (UniProt O00767) | -0.064 | -0.151 | -0.071 | -0.054 | -0.043 | -0.382 (active) | -0.403 (active) | 0.083 | 0.051 | -0.005 | 0.023 |
| RIC8A isoform 3 (UniProt Q9NPQ8) | -0.035 | -0.154 | -0.126 | -0.088 | 0.192 | 0.058 | 0.12 | -0.005 | 0.084 | -0.096 | 0.095 |
| SH3GLB2 (UniProt Q9NR46) | -0.105 | -0.13 | -0.163 | 0.004 | 0.069 | 0.081 | 0.059 | 0.015 | -0.028 | -0.13 | 0.034 |
| SFXN5 (UniProt Q8TD22) | -0.043 | 0.042 | -0.072 | -0.095 | -0.068 | 0.019 | -0.028 | -0.003 | 0.012 | 0.072 | 0.01 |
| SASH1 (UniProt O94885) | -0.08 | -0.06 | -0.053 | -0.147 | 0.035 | 0.077 | 0.167 | 0.033 | 0.008 | -0.218 | 0.053 |
| RBM22 (UniProt Q9NW64) | -0.027 | -0.004 | 0.032 | -0.049 | -0.008 | -0.009 | -0.038 | 0.119 | -0.063 | -0.043 | -0.015 |
| RPS25 (UniProt P62851) | -0.043 | 0.071 | 0.192 | 0.053 | -0.072 | 0.032 | -0.066 | -0.061 | 0.107 | -0.052 | 0.075 |
| SART3, A0A499FI31 | -0.011 | -0.105 | -0.175 | -0.054 | 0.055 | 0.1 | 0.098 | 0.114 | -0.136 | -0.02 | 0.023 |
| RAB3GAP2 (UniProt Q9H2M9) | -0.049 | -0.067 | -0.089 | -0.04 | 0.057 | 0.106 | 0.089 | 0.095 | 0.099 | -0.065 | 0.091 |
| RPS18 (UniProt P62269) | -0.032 | 0.08 | 0.122 | 0.049 | -0.083 | 0.023 | -0.093 | 0 | 0.069 | -0.145 | 0.094 |
| RDH10 (UniProt Q8IZV5) | -0.033 | -0.017 | -0.016 | 0.015 | 0.015 | -0.069 | -0.019 | -0.097 | -0.039 | 0.012 | 0.03 |
| RNF187 (UniProt Q5TA31) | 0.004 | -0.056 | -0.033 | 0.07 | -0.019 | 0.095 | 0.054 | 0.012 | -0.061 | 0.035 | 0.027 |
| RIOK3 (UniProt O14730) | 0.047 | -0.005 | -0.061 | 0.015 | -0.005 | 0.043 | 0.036 | -0.011 | 0.057 | -0.046 | -0.001 |
| RCOR1 (UniProt Q9UKL0) | 0.035 | -0.104 | -0.03 | -0.133 | 0.189 | 0.082 | 0.007 | 0.016 | -0.043 | -0.103 | 0.002 |
| RPS3A (UniProt P61247) | 0.01 | 0.084 | 0.164 | 0.035 | -0.04 | 0.041 | -0.071 | 0.017 | 0.088 | -0.131 | 0.082 |
| REL (UniProt Q04864) | -0.053 | -0.131 | -0.108 | 0.028 | -0.007 | -0.122 | 0.053 | 0.053 | -0.054 | -0.09 | 0.054 |
| RAP2C (UniProt Q9Y3L5) | 0.072 | 0.299 (active) | 0.133 | 0.118 | -0.045 | 0.051 | 0.056 | -0.04 | -0.008 | -0.061 | 0.017 |
| SH3PXD2B (UniProt A1X283) | 0.066 | 0.248 | -0.082 | 0.052 | -0.056 | -0.128 | 0.032 | -0.108 | 0.009 | 0.026 | -0.131 |
| RMC1 (UniProt Q96DM3) | -0.026 | -0.141 | -0.384 (active) | -0.039 | 0.048 | 0.017 | 0.04 | 0.025 | -0.036 | -0.045 | -0.03 |
| SCPEP1 (UniProt Q9HB40) | 0.036 | 0.001 | -0.314 (active) | 0.008 | 0.023 | -0.037 | -0.043 | 0.003 | 0.024 | 0.022 | 0.004 |
| RARS (UniProt P54136) | 0.098 | -0.076 | 0.032 | -0.01 | 0.041 | 0.115 | 0.028 | 0.107 | 0.325 | -0.135 | 0.165 |
| RPS6KA2 isoform 2 (UniProt Q15349) | -0.129 | -0.256 | -0.269 | -0.035 | 0.067 | 0.122 | 0.106 | -0.044 | -0.056 | -0.295 | 0.013 |
